We go through 36 molecules from PubChem BioAssay (Tox21).

Where “and” joins values, the source holds several entries; their conditions need not be identical. Equal values may be shown once. Inconclusive results are not listed. Entries that show only a call come without a potency. Some structures have more than one record in an assay (separate samples or runs), and their calls can disagree. Calls of active or inactive are those of the source. The call rests on the fitted dose curve; in most records, active means well fitted curve in the direction sought with a large enough effect in the repeat runs; inconclusive means weak or mixed curves; inactive means no such curve, though single readings can be large; an effect the other way counts as inactive or inconclusive.

A short description of the first test: qHTS assay for identifying genotoxic compounds that show differential cytotoxicity against isogenic chicken DT40 cell lines with known DNA damage response pathways - Rev3 mutant cell line (AID 743014). Further: nearly all actives have a fitted effect of over 55% in size. Further: potency means the concentration at half of the fitted maximal effect. Particulars: chicken DT40 Rev3-/- viability, CellTiter-Glo, 40 h; series mostly up to 68.4 µM; activity, negative = cytotoxicity: at the top concentration. (In general: Quantitative high-throughput screening tests each substance at several concentrations.)
As to `ClCCBr`, the Potency entry is “inactive”.

On to `CCNc1nc(NC(C)C)nc(SC)n1`, for which the Potency was 61.1 µM (active).

Turning to `CC(Oc1ccc(Cl)cc1Cl)C(=O)O` (stereo not drawn), the “activity, negative = cytotoxicity” value was -23.4% (inactive).

As to `CCC[CH2][Sn]([Cl])([Cl])[Cl]`, the Potency result was “inactive”.

`CN(N=O)c1ccccc1`: the Potency result is “inactive”.

`O=c1ccc(=O)[nH][nH]1`: the “activity, negative = cytotoxicity” value is -6.3% [at 95 µM] (inactive).

`Nc1c(Cl)c(Cl)nc(C(=O)O)c1Cl`: the Potency result is “inactive”.

`CC(C)(Cl)Cl`: the Potency result was “inactive”.

Turning to `CC(C)(C)OOC(=O)c1ccccc1`, the Potency result was “inactive”.

As for `CCCCCOC(=O)c1ccccc1C(=O)OCCCCC`, the Potency entry was “inactive”.

As for `O=[N+]([O-])c1ccccc1`, the Potency result was “inactive”.

Turning to `O=NN1CCCCCCC1`, the Potency result is “inactive”.

Consider `c1ccc(OP(Oc2ccccc2)Oc2ccccc2)cc1`, for which the Potency entry is “inactive”.

`CCCCOC(=O)c1ccccc1C(=O)OCCCC`: the “activity, negative = cytotoxicity” value is -17.5% (inactive).

As for `Nc1ccc(Cc2ccc(N)cc2)cc1`, the Potency entry was “inactive and 48.6 µM (active)”.

With `COC(=O)c1ccccc1C(=O)OC`, the Potency entry is “inactive”.

Regarding `NCCc1ccc(O)cc1`, the Potency entry is “inactive”.

For the molecule `C#CCN(C)[C@H](C)Cc1ccccc1`, the Potency entry was “inactive”.

As to `CC(C)OC(=O)Nc1ccccc1`, the “activity, negative = cytotoxicity” value is 6.44% (inactive).

For `CC(C)OC(=O)Nc1cccc(Cl)c1`, the Potency result is “inactive”.

As to `O=C(NC(=O)c1c(F)cccc1F)Nc1cc(Cl)c(OC(F)(F)C(F)C(F)(F)F)cc1Cl` (stereo not drawn), the Potency is 4.22 µM (active).

With `Oc1ccccc1Cl`, the Potency result was “inactive”.

In the case of `Cc1ccccc1O`, the Potency entry was “inactive”.

As for `CCc1cccc(C)c1N(C(=O)CCl)C(C)COC` (stereo not drawn), the Potency is 16.2 µM (active) and 12.2 µM (active).

Regarding `CC(C)C1(C)N=C(c2nc3ccccc3cc2C(=O)O)NC1=O` (stereo not drawn), the Potency entry was “inactive”.

`C1CC2OC2CC1C1CO1` (stereo not drawn): the Potency result was “inactive”.

Regarding `Cc1[nH]c(=O)n(C(C)(C)C)c(=O)c1Cl`, the Potency entry is “inactive”.

For `CCN(CC)c1ccccc1`, the “activity, negative = cytotoxicity” value was 0.27% (inactive).

Take `CCC12COCN1COC2`: the Potency entry was “inactive”.

Regarding `c1ccc2c(c1)oc1ccccc12`, the Potency result is “inactive”.

As for `COc1ccc2c3c1O[C@H]1[C@@H](O)C=C[C@H]4[C@@H](C2)N(C)CC[C@@]341`, the Potency entry is “inactive”.

With `BrCCBr`, the Potency is 18.8 µM (active) and inactive.

As for `CC(C)N1C(=O)c2ccccc2NS1(=O)=O`, the Potency entry was “inactive”.

As for `CC(C)(C)OOC(C)(C)C`, the Potency entry was “inactive”.

With `O=Cc1cccc(Oc2ccccc2)c1`, the “activity, negative = cytotoxicity” value was -14.6% (inactive).

On to `Cc1cc(-c2cc(C)c(N)c(C)c2)cc(C)c1N`, for which the “activity, negative = cytotoxicity” value was -1.81% (inactive).

A short description of a further test: qHTS assay for identifying genotoxic compounds that show differential cytotoxicity against isogenic chicken DT40 cell lines with known DNA damage response pathways - Rad54/Ku70 mutant cell line (AID 743015). Further: nearly all actives have a fitted effect of over 60% in size. Further: potency means the concentration at half of the fitted maximal effect. Particulars: DT40 Rad54/Ku70 mutant viability, CellTiter-Glo, 40 h; series mostly up to 66.8 µM; activity change, negative = cytotoxicity: at the top concentration.
With `ClCCBr`, the Potency result is “inactive”.

Turning to `CCNc1nc(NC(C)C)nc(SC)n1`, the Potency was 61.1 µM (active).

As for `CC(Oc1ccc(Cl)cc1Cl)C(=O)O` (stereo not drawn), the Potency entry was “inactive”.

In the case of `CCC[CH2][Sn]([Cl])([Cl])[Cl]`, the Potency entry was “inactive”.

Regarding `CN(N=O)c1ccccc1`, the “activity change, negative = cytotoxicity” value was 13.9% [at 95.1 µM] (inactive).

In the case of `O=c1ccc(=O)[nH][nH]1`, the Potency entry is “inactive”.

Regarding `Nc1c(Cl)c(Cl)nc(C(=O)O)c1Cl`, the Potency result was “inactive”.

In the case of `CC(C)(Cl)Cl`, the Potency result is “inactive”.

As to `CC(C)(C)OOC(=O)c1ccccc1`, the Potency entry is “inactive”.

In the case of `CCCCCOC(=O)c1ccccc1C(=O)OCCCCC`, the “activity change, negative = cytotoxicity” value is 4.1% (inactive).

In the case of `O=[N+]([O-])c1ccccc1`, the Potency entry is “inactive”.

In the case of `O=NN1CCCCCCC1`, the Potency result is “inactive”.

With `c1ccc(OP(Oc2ccccc2)Oc2ccccc2)cc1`, the Potency entry was “inactive”.

In the case of `CCCCOC(=O)c1ccccc1C(=O)OCCCC`, the “activity change, negative = cytotoxicity” value was -7.35% (inactive).

As to `Nc1ccc(Cc2ccc(N)cc2)cc1`, the Potency entry is “inactive”.

`COC(=O)c1ccccc1C(=O)OC`: the Potency entry is “inactive”.

As for `NCCc1ccc(O)cc1`, the Potency result is “inactive”.

In the case of `C#CCN(C)[C@H](C)Cc1ccccc1`, the Potency result is “inactive”.

Regarding `CC(C)OC(=O)Nc1ccccc1`, the Potency entry was “inactive”.

Regarding `CC(C)OC(=O)Nc1cccc(Cl)c1`, the “activity change, negative = cytotoxicity” value was -20.2% (inactive).

Turning to `O=C(NC(=O)c1c(F)cccc1F)Nc1cc(Cl)c(OC(F)(F)C(F)C(F)(F)F)cc1Cl` (stereo not drawn), the Potency is 5.96 µM (active) and 21.7 µM (active).

For `Oc1ccccc1Cl`, the Potency entry was “inactive”.

Turning to `Cc1ccccc1O`, the Potency result is “inactive”.

As to `CCc1cccc(C)c1N(C(=O)CCl)C(C)COC` (stereo not drawn), the Potency is 45.8 µM (active) and 17.2 µM (active).

For the molecule `CC(C)C1(C)N=C(c2nc3ccccc3cc2C(=O)O)NC1=O` (stereo not drawn), the Potency entry is “inactive”.

For `C1CC2OC2CC1C1CO1` (stereo not drawn), the Potency entry is “inactive”.

On to `Cc1[nH]c(=O)n(C(C)(C)C)c(=O)c1Cl`, for which the Potency entry was “inactive”.

On to `CCN(CC)c1ccccc1`, for which the Potency result was “inactive”.

For `CCC12COCN1COC2`, the Potency entry is “inactive”.

Turning to `c1ccc2c(c1)oc1ccccc12`, the Potency entry is “inactive”.

Take `COc1ccc2c3c1O[C@H]1[C@@H](O)C=C[C@H]4[C@@H](C2)N(C)CC[C@@]341`: the Potency result is “inactive”.

For the molecule `BrCCBr`, the Potency result was “inactive”.

Regarding `CC(C)N1C(=O)c2ccccc2NS1(=O)=O`, the Potency result is “inactive”.

For the molecule `CC(C)(C)OOC(C)(C)C`, the Potency entry is “inactive”.

Consider `O=Cc1cccc(Oc2ccccc2)c1`, for which the “activity change, negative = cytotoxicity” value was 3.33% (inactive).

`Cc1cc(-c2cc(C)c(N)c(C)c2)cc(C)c1N`: the “activity change, negative = cytotoxicity” value was -7.65% (inactive).

The nature of the next test: qHTS assay to identify small molecule antagonists of the androgen receptor (AR) signaling pathway - cell viability counter screen (AID 743033; further: nearly all actives have a fitted effect of over 45% in size). Particulars: AR-bla HEK293 viability, CellTiter-Glo luminescence, 16 h; series mostly up to 58.5 µM; activity change, negative = cytotoxicity: at the top concentration.
With `ClCCBr`, the call was inactive.

Regarding `CCNc1nc(NC(C)C)nc(SC)n1`, the “activity change, negative = cytotoxicity” value was 0.406% [at 78.9 µM] (inactive).

As for `CC(Oc1ccc(Cl)cc1Cl)C(=O)O` (stereo not drawn), the outcome was inactive.

With `CCC[CH2][Sn]([Cl])([Cl])[Cl]`, the outcome was inactive.

Take `CN(N=O)c1ccccc1`: the call was inactive.

`O=c1ccc(=O)[nH][nH]1`: the call was inactive.

In the case of `Nc1c(Cl)c(Cl)nc(C(=O)O)c1Cl`, the molecule was called inactive.

Consider `CC(C)(Cl)Cl`, for which the molecule was called inactive.

Consider `CC(C)(C)OOC(=O)c1ccccc1`, for which the call was inactive.

In the case of `CCCCCOC(=O)c1ccccc1C(=O)OCCCCC`, the molecule was called inactive.

For the molecule `O=[N+]([O-])c1ccccc1`, the outcome was inactive.

Regarding `O=NN1CCCCCCC1`, the result was inactive.

Regarding `c1ccc(OP(Oc2ccccc2)Oc2ccccc2)cc1`, the molecule was called inactive.

Take `CCCCOC(=O)c1ccccc1C(=O)OCCCC`: the outcome was inactive.

Consider `Nc1ccc(Cc2ccc(N)cc2)cc1`, for which the molecule was classed as inactive.

As to `COC(=O)c1ccccc1C(=O)OC`, the result was inactive.

On to `NCCc1ccc(O)cc1`, for which the molecule was classed as inactive.

Take `C#CCN(C)[C@H](C)Cc1ccccc1`: the call was inactive.

Take `CC(C)OC(=O)Nc1ccccc1`: the molecule was classed as inactive.

For `CC(C)OC(=O)Nc1cccc(Cl)c1`, the outcome was inactive.

Turning to `O=C(NC(=O)c1c(F)cccc1F)Nc1cc(Cl)c(OC(F)(F)C(F)C(F)(F)F)cc1Cl` (stereo not drawn), the molecule was called inactive.

For the molecule `Oc1ccccc1Cl`, the outcome was inactive.

Turning to `Cc1ccccc1O`, the outcome was inactive.

For the molecule `CCc1cccc(C)c1N(C(=O)CCl)C(C)COC` (stereo not drawn), the call was inactive.

For `CC(C)C1(C)N=C(c2nc3ccccc3cc2C(=O)O)NC1=O` (stereo not drawn), the molecule was called inactive.

In the case of `C1CC2OC2CC1C1CO1` (stereo not drawn), the molecule was called inactive.

Consider `Cc1[nH]c(=O)n(C(C)(C)C)c(=O)c1Cl`, for which the result was inactive.

As to `CCN(CC)c1ccccc1`, the outcome was inactive.

`CCC12COCN1COC2`: the result was inactive.

For `c1ccc2c(c1)oc1ccccc12`, the call was inactive.

`COc1ccc2c3c1O[C@H]1[C@@H](O)C=C[C@H]4[C@@H](C2)N(C)CC[C@@]341`: the outcome was inactive.

In the case of `BrCCBr`, the call was inactive.

In the case of `CC(C)N1C(=O)c2ccccc2NS1(=O)=O`, the result was inactive.

On to `CC(C)(C)OOC(C)(C)C`, for which the outcome was inactive.

In the case of `O=Cc1cccc(Oc2ccccc2)c1`, the “activity change, negative = cytotoxicity” value is -0.16% (inactive).

Regarding `Cc1cc(-c2cc(C)c(N)c(C)c2)cc(C)c1N`, the call was inactive.
